AmpC inh detg – inhibitors of E. coli AmpC beta-lactamase with detergent | P00811 | AmpC hydrolysis of nitrocefin, absorbance 480 nm, 0.01% Triton | Potency, µM (doses to about 114 µM), usual class: inhibitors | 370,000 compounds, 0.041% hits; further: nearly all actives have a fitted effect of over 25% in size
Target sequence (P00811 whole entry, looked up): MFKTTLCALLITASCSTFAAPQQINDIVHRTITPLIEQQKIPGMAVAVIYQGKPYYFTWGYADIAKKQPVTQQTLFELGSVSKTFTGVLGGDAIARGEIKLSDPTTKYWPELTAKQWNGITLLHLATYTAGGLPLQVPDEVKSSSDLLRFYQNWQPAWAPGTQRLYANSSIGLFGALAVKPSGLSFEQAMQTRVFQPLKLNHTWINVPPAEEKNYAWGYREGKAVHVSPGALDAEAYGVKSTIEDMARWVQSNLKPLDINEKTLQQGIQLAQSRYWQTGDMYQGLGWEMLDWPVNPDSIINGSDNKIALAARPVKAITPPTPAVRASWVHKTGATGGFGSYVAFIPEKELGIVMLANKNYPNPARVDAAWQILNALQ
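20 mM phosphate pH 7.0 + 0.01% (detergent screen) or 0.0001% Triton X-100; 5.3 nM AmpC reagent; cpd preinc 15 min RT; nitrocefin (800 uM stock) to start; A480 q20 s × 4 min; Activity was normalised to no-enzyme and no-compound control wells.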
Sm TGR block – blocks Schistosoma mansoni thioredoxin glutathione reductase; Q962Y6; purified TGR, DTNB reduction, TNB absorbance 405 nm; Potency, µM (top dose mostly 114 µM), actives largely listed as inhibitors; 360,000 compounds, 3% hits; further: nearly all actives have a fitted effect of over 60% in size
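TGR 20 nM + NADPH 100 uM (dispensed conc.), cpd preinc 15 min RT; start with NADPH (500 uM addition) then DTNB (15 mM addition). Kinetic TNB absorbance, 405 nm filter. Four-parameter Hill fit across titration.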
AmpC no deterg – inhibitors of E. coli AmpC beta-lactamase without detergent; P00811; AmpC nitrocefin hydrolysis, absorbance 480 nm, 0.0001% Triton; Potency, µM (doses to about 57.1 µM), hits mostly inhibitors; 330,000 compounds, 0.52% hits; AID 485341; further: nearly all actives have a fitted effect of over 20% in size
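20 mM phosphate pH 7.0 + 0.01% (detergent screen) or 0.0001% Triton X-100; 5.3 nM AmpC reagent; cpd preinc 15 min RT; nitrocefin (800 uM stock) to start; A480 q20 s × 4 min; Activity was normalised to no-enzyme and no-compound control wells.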
A number is an active result; 0 = inactive; ? = inconclusive; - = not tested or not shown. Most compounds without a hit are left out; they make up all but 3.3% or so of the library. The call rests on the fitted dose curve; in most records, active means well fitted curve in the direction sought with a large enough effect; inconclusive means small, poorly fitted or top-dose-only effect, or another doubt; inactive means no such curve, though single readings can be large; an effect the other way counts as inactive or inconclusive.

SMILES | AmpC inh detg | Sm TGR block | AmpC no deterg
O=C1CC(N2CCN(c3ccccc3Cl)CC2)C(=O)N1c1cccc(F)c1 (configuration not stated) | 0 | 40µM | 0
COC(=O)c1ccc(NC(=S)NC2CC2)cc1 | 0 | 16µM | 0
CCOc1ccc(N2C(=O)CC(N3CCC(O)(c4ccc(Br)cc4)CC3)C2=O)cc1 (configuration not stated) | 0 | 0 | 0
CCn1cc(C(=O)NCCc2ccc(Cl)cc2)c(=O)c2cc(S(=O)(=O)N3CCOCC3)ccc21 | 0 | 0 | -
CC1(C)CC(=O)C(C=NCCN2CCN(C(=O)CC3CCCC3)CC2)=C(O)C1 | 0 | 0 | 0
Cc1ccc(NC(=O)Cn2nc(-c3ccco3)ccc2=O)cc1Cl | ? | 6.3µM | 0
CC(=O)N1N=C(c2c(-c3ccccc3)c3cc(Br)ccc3[nH]c2=O)CC1c1ccco1 (configuration not stated) | 0 | 13µM | 0
CCC1CN(C(=O)N2CCC(C(=O)NCCN(C)C)CC2)c2ccccc2O1 (configuration not stated) | 0 | 0 | -
CC(=O)Nc1ccc(S(=O)(=O)NC2(C(F)(F)F)NC(=O)N(CCc3ccc(F)cc3)C2=O)cc1 (configuration not stated) | 0 | 0 | -
O=C(CSc1n[nH]c(-c2ccco2)n1)N1c2ccccc2Sc2ccccc21 | 0 | 35µM | 0
COc1cc2c(cc1NC(=O)CSc1nc3ccccc3[nH]1)oc1ccccc12 | 0 | 0 | 7.9µM
CCOc1ccc(N2C(=O)/C(=C/c3ccc(C)o3)C(=O)NC2=S)cc1 | 0 | 1.4µM | 0
CCN(C(=O)CSc1nc2ccccc2n1CC(=O)NCc1ccc(OC)cc1)c1ccccc1 | 0 | 0 | -
CCOC(=O)C1=C(C)N(c2ccc(C)c(C)c2)C(=O)/C1=C\c1ccco1 | 0 | 0 | 0
O=c1nc(Nc2cccc(Cl)c2)oc2cc(Cl)oc(=O)c12 | 0 | ? | 10µM
COc1ccc(NC(=O)c2nc3nc(C)cc(C(F)F)n3n2)c(C)c1 | 0 | 0 | -
Cc1ccc(C=C2C(Cl)=C(Cl)C(Cl)=C2Cl)cc1 | 0 | 0.631µM | 15.8µM
COc1ccc(CN2C(=O)NC(=O)/C(=C/c3ccc([N+](=O)[O-])o3)C2=O)cc1 | ? | ? | 0
CCOC(=O)CSc1nc2nc(C)cc(C)n2n1 | ? | 0 | 10µM
Cc1ccc(N(C)C(=O)C2CCN(S(=O)(=O)c3cn(C)cn3)CC2)cc1 | 0 | 0 | -
CCOc1ccc(CCNC(=O)c2cc3c(s2)-c2c(C)cccc2OC3)cc1 | 0 | 0 | -
CCOC(=O)CSc1n[nH]c(-c2ccco2)n1 | ? | 0 | 0
O=C(Nc1nnc(C2CC2)s1)C1COc2ccccc2O1 (configuration not stated) | 0 | ? | 0
Cc1ccc(CNC(=O)CCc2nc3cccnc3n2Cc2ccccc2)cc1 | 0 | 0 | -
COc1cccc(CC2(CO)CCCN(Cc3ccccc3Cl)C2)c1 (configuration not stated) | ? | 0 | 0
SMILES | AmpC inh detg | Sm TGR block | AmpC no deterg
O=C(COC(=O)C1CC2C=CC1C2)NCc1ccco1 (configuration not stated) | 0 | 50µM | 0
O=C(NCc1ccccc1)C1=C[C@H](c2ccc(Br)cc2)C[C@H](OCc2ccc(CO)cc2)O1 | 0 | 0 | 0
NC(=O)CSc1nc2c(oc3ccccc32)c(=O)n1-c1ccccc1F | 0 | 0 | -
Cc1cccc(CNC(=O)c2ccc3c(c2)N(C)C(=O)C2CCCCN32)c1 (configuration not stated) | 0 | 0 | -
COc1ccc(C(=O)C2CCCN(C(=O)c3noc4c3CCCC4)C2)cc1F (configuration not stated) | 0 | 0 | 0
CCCN(Cc1cccs1)C(=O)Nc1ccc(Br)c(C)c1 | 0 | 0 | -
COc1ccc(C(=O)N/N=C\c2ccoc2)cc1 | 0 | 0 | 0
CCOC(=O)c1ccc(N2C(=O)CC(N3CCN(Cc4ccccc4)CC3)C2=O)cc1 (configuration not stated) | ? | 0 | 0
CCOc1ccc2nc(CN3CCN(Cc4ccccc4OCC)C(CCO)C3)ccc2c1 (configuration not stated) | 0 | ? | 0
CC(=O)Oc1ccc(C(=O)[C@H]2[C@H]3C(=O)N(c4ccc(C)cc4C)C(=O)[C@H]3[C@@H]3C=CC=NN32)cc1 | 0 | 18µM | 0
COC(=O)C1=C(O)/C(=C/c2cccc(OC)c2O)N=C1C | 0 | 0 | 0
Cc1ccccc1NS(=O)(=O)c1cc(C(=O)NCCSC2CCCCC2)ccc1C | 0 | 0 | 1.26µM
COc1ccccc1NC(=O)c1c(C)cc(C)nc1SCC(=O)Nc1ccc(C)cc1 | 0 | 0 | -
O=C(CN1CCOCC1)Nc1ccc(Br)cc1C(=O)c1ccccc1 | 0 | 0 | 0
COc1ccccc1NS(=O)(=O)c1ccc(C(=O)OCC(=O)NCc2ccco2)cc1 | ? | 40µM | 0
Cn1c(=O)[nH]c(=O)c2c1nc(N/N=C/C(Br)=C/c1ccccc1)n2CCO | 0 | 5µM | 0
O=C(Cn1cc(SCc2ccc(F)cc2)c2ccccc21)N1CCCCC1 | ? | 0 | -
O=c1c2cccnc2n(Cc2ccccc2F)c(=O)n1Cc1ccccc1Cl | 0 | 0 | -
CCc1ccccc1NC(=O)c1sc2nc(C)cc(COC)c2c1N | 0 | 0 | -
Cc1noc(Cn2c(=O)c3cc4c(cc3n(CC(=O)Nc3ccccc3F)c2=O)OCO4)n1 | 0 | 0 | -
CCn1c(=S)sc2c(=O)n(CC(=O)Nc3ccc(OC)c(Cl)c3)c(C)nc21 | 0 | 0 | 6.31µM
CCCCNC(=O)CSc1nc2n[nH]c(C)c2c(=N)n1-c1ccccc1CC | 0 | 0 | -
O=C(NCc1ccco1)/C(=C/c1cccc(C(F)(F)F)c1)c1nc2ccccc2[nH]1 | ? | 0 | 0
O=C(CCSCc1ccccc1F)N1CCN(c2ccc(F)cc2)CC1 | 0 | 0 | -
CCc1ccc2ncc3c(-c4ccc(F)cc4)nn(CC(=O)NC4CCCCC4)c3c2c1 | 0 | 0 | -
SMILES | AmpC inh detg | Sm TGR block | AmpC no deterg
CCN(c1ccccc1)S(=O)(=O)c1c(C)nc2scc(C)n2c1=O | 0 | 0 | -
N#CC1(c2ccccc2)CCN(C2CC(=O)N(c3cccc(F)c3)C2=O)CC1 (configuration not stated) | 0 | 45µM | 0
COc1ccccc1NC(=O)c1oc2ccccc2c1NC(=O)Cc1ccccc1 | 0 | 0 | -
CC1CCN(S(=O)(=O)c2ccc3c(ccc(=O)n3CC(=O)NCc3ccc(Cl)cc3)c2)CC1 | 0 | 0 | -
Cc1ccc(Cl)cc1N(C)C(=O)c1sc2nc3n(c(=O)c2c1C)CCCC3 | 0 | 0 | -
N=C1SC(c2ccccc2)C(=O)N1c1ncc(Cc2ccccc2Cl)s1 (configuration not stated) | 0 | 0 | 16µM
Cc1nn(-c2ccccc2)c2sc(C(=O)Nc3cccc(Br)c3)cc12 | 0 | 0 | -
O=C(CN1CCC2(CC1)OCCO2)c1ccc2cc[nH]c2c1 | 0 | 45µM | 0
O=C1CC(N2CCc3ccccc32)C(=O)N1c1ccccc1 (configuration not stated) | 0 | 0 | 0
CN(C)S(=O)(=O)c1ccc(C(=O)N2CC(=O)Nc3ccc(Br)cc3C2c2ccc(F)cc2)cc1 (configuration not stated) | 0 | 0 | -
CCN(CC)C(=O)c1c(NC(=O)c2ccccc2F)sc2c1CCC(C(C)(C)C)C2 (configuration not stated) | 0 | 0 | -
CCc1ccc(CNC(=O)CN2C(=O)CCn3nc(-c4cn(C)c5ccccc45)cc32)cc1 | 0 | 0 | -
C=CCn1c(O)c(C(C)=NCCN2CCCCC2)c(=O)[nH]c1=O | 0 | 14µM | 0
COc1ccc(S(=O)(=O)c2c(Nc3c(C)cccc3C)sc(C(=O)c3ccc(F)cc3)c2N)cc1 | ? | 0 | -

Screening data deposited in PubChem by National Center for Advancing Translational Sciences (NCATS).
